PubChem BioAssay AID2391 (Southern Research Specialized Biocontainment Screening …, 2010)
Out of some 310,000 compounds screened, about 410 (0.13%) were called active. Roughly 2% stayed inconclusive and do not appear here. How the calls were made is not given here. Only a sample is shown. Potency and affinity values are given separately.

test: inhibition of RSV-induced cytopathic effect – HEp-2 cells, primary 10 µM value included (AID 2391); conditions: at 10 µM, hits give high values

CPE inhibition, inactive:
COc1ccc(-c2ccc3c(N)c(C(=O)c4ccc(OC)c(OC)c4)sc3n2)cc1 1.75%
COc1ccc(NC(=O)c2sc3nc(-c4cccnc4)ccc3c2N)cc1OC 1.58%
O=C(Nc1nc(-c2ccccc2)cs1)c1cccc([N+](=O)[O-])c1C(=O)O 0.63%
CCCC(=O)Oc1ccc(C2NC(=O)c3ccccc3O2)cc1OC (stereo not drawn) -0.32%
CCNS(=O)(=O)c1ccc(CCC(=O)NCc2ccccn2)cc1 -0.26%
CS(=O)(=O)N1N=C(c2ccco2)CC1c1ccc(Br)cc1 (stereo not drawn) -1.1%
CCOc1c(Cl)cc(CNCc2ccccn2)cc1OC 0.14%
C/C(N)=C(/C#N)C(=O)COC(=O)CNS(=O)(=O)c1c(F)cccc1F 1.63%
C/C(N)=C(/C#N)C(=O)COC(=O)CNS(=O)(=O)c1ccc(C)cc1 0.79%
CCOC(=O)c1sc(=NC(=O)c2ccc(OC(C)C)cc2)n(C)c1C -0.02%
Cc1cc[n+](C(C)C(=O)c2ccc(Cl)cc2)cc1 (stereo not drawn) 0.43%
COC(=O)C1=C(N)Oc2cc(C)n(Cc3ccccc3)c(=O)c2C1c1ccccc1 (stereo not drawn) 3.61%
O=C(Nc1ccccc1N1CCN(C(=O)c2ccc(Cl)cc2)CC1)c1ccc(Br)cc1 10.3%
CC(C)(C)NC(=O)COC(=O)c1ccccc1Nc1ccc(SC(F)F)cc1 20.3%
CN(C)C(=O)COC(=O)c1ccccc1OCC(=O)Nc1ccc(SC(F)F)cc1 0.56%
Clc1cc2nc[nH]c2cc1Cl 2.89%
c1ccc2[nH]cnc2c1 3.25%
OCc1cn(-c2ccc(Cl)cc2)nn1 0.61%
COc1cc(NC(=O)C2CC(=O)N(CCc3ccc(F)cc3)C2)cc(OC)c1OC (stereo not drawn) 1.32%
CCCn1c2ccc(F)cc2c2nnc(NN)nc21 2.66%
CCn1c2ccc(F)cc2c2nnc(NN)nc21 8.49%
Cc1nn(-c2ccccc2)cc1/C=N/NS(=O)(=O)c1ccccc1 0.36%
Cc1nc(-c2cccc(S(=O)(=O)N3CCOCC3)c2)cs1 2.05%
O=S(=O)(c1cccc(-c2csc(-c3cccnc3)n2)c1)N1CCOCC1 18.8%
CC(C)(C)c1ccc(C(=O)c2c[nH]c(C(=O)NCCCn3ccnc3)c2)cc1 15.1%
CC(C)[C@H](NC(=O)N1CCn2c1nc1ccccc12)C(=O)NCc1ccc(F)cc1 7.05%
CC(C)[C@H](NC(=O)N1CCn2c1nc1ccccc12)C(=O)NCc1ccco1 5.22%
COc1cc(C(=O)NNC(=O)COc2ccccc2Cl)ccc1OCC(=O)N1CCOCC1 0.6%
O=C(Nc1cccc(NC(=O)c2ccccc2Cl)c1)c1ccco1 2.07%
c1ccc(N2CCN(c3ncnc4scc(-c5cccs5)c34)CC2)cc1 12.1%
COc1ccccc1C(=O)NCCCNc1ccc([N+](=O)[O-])cc1 0.97%
CCn1c(=O)c2cc(C(=O)N(C)c3ccccc3F)sc2c2ccccc21 17.4%
CCn1c(=O)c2cc(C(=O)N(C)c3ccc(OC)cc3OC)sc2c2ccccc21 13.1%
Cc1ccc(-c2nn(-c3ccccc3)cc2CN(Cc2ccccc2)C(=O)c2ccco2)o1 22.2%
Cc1c(CC(=O)N[C@@H](C)C(=O)O)c(=O)oc2c(C)c3occ(-c4ccccc4)c3cc12 6.88%
CCCCC(NC(=O)Cc1c(C)c2cc3c(C)c(C)oc3c(C)c2oc1=O)C(=O)O (stereo not drawn) 1.13%
COc1ccc(Cl)cc1N(C(C)C(=O)O)S(C)(=O)=O (stereo not drawn) 1.24%
CC(C)COc1ccc(C(=O)NNC(=O)c2ccc(=O)[nH]c2)cc1 0.85%
CCCCn1c(N)c(N(CCOC)C(=O)c2cc(CC)c(C)s2)c(=O)[nH]c1=O 0.21%
COc1ccccc1N(Cc1ccccc1)S(=O)(=O)c1cccc(C(=O)Nc2ccc(C)cn2)c1 40.7%
COc1ccccc1N(Cc1ccccc1)S(=O)(=O)c1cccc(C(=O)Nc2ccccn2)c1 40.2%
Cc1ccc(N(CCC#N)C(=O)COC(=O)C2CCN(S(=O)(=O)c3ccc(C)c(C)c3)CC2)cc1 3.94%
CCN(CC)c1ccc(-c2nnc(SCC(=O)N(CCOC)c3c(N)n(CC(C)C)c(=O)[nH]c3=O)o2)cc1 8.83%
COCCN(C(=O)CSc1nnc(-c2ccc(Cl)cc2)o1)c1c(N)n(CC(C)C)c(=O)[nH]c1=O 2.35%
CCc1cc(=O)oc2cc(OC(C)=O)cc(OC(C)=O)c12 5.44%
COc1cc(OC)c2c(C)cc(=O)oc2c1 0.35%
CCOc1ccccc1N(CC(=O)N1CCC(C(N)=O)CC1)S(=O)(=O)c1ccc(SC)cc1 1.65%
Cc1ccc(Cl)cc1NC(=O)CSc1sc2c(O)cc(=O)[nH]c2c1C#N -0.05%
Cc1ccc(C)c(OCC(=O)NCC(c2ccco2)N2CCCCC2)c1 (stereo not drawn) -1.03%
OCCOCCn1c(C(CO)Nc2nc(-c3ccc(Cl)cc3)cs2)nc2ccccc21 (stereo not drawn) 9.48%
c1ccc(Nc2nc(-c3ccncc3)nc3ccccc23)cc1 4.52%
Fc1ccc(Nc2nc(-c3ccncc3)nc3ccccc23)cc1 4.4%
COc1ccc(C(=O)NCCn2cc(SCC(=O)NCC3CCCO3)c3ccccc32)cc1 (stereo not drawn) 0.51%
Cc1ccc(S(=O)(=O)N2CCC(C(=O)Nc3ccc(S(=O)(=O)N4CCCC4)cc3)CC2)cc1 0.34%
Cc1ccc(NC(=O)C2CCN(S(=O)(=O)c3ccc(F)cc3)CC2)cc1 -1.19%
CC(NC(=O)c1ccccc1NC(=O)c1ccccc1)C(=O)N1CCOCC1 (stereo not drawn) 3.72%
Cc1ccc2[nH]c3c(c2c1)CN(C)CC3 -0.58%
CN1CCc2[nH]c3ccc(C(=O)NN)cc3c2C1 -1.2%
